About 4,500 (1.2%) of roughly 360,000 compounds were called active. For the sample, actives were picked, then their nearest neighbours and some compounds at random. A number with no mark means an inactive call. No stated cut-off is given here; in the data, active means inhibition above about 30%; inactive means the rest.
Assay: GDH-TPI coupling enzyme inhibitors, primary screen, artefact control for M. tuberculosis FBA inhibitor project, biochemical, absorbance, full deck (AID 588335);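 further: 0% = DMSO wells and 100% = wells lacking the enzyme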
Details: GDH-TPI coupled enzyme counterscreen, NADH absorbance; at 4.8 µM; stronger effect = higher value

| SMILES | inhibition |
| --- | --- |
| Cc1ccc(S(=O)(=O)N2CCCC2CO)cc1 (stereo unspecified) | -4.78% |
| COc1ccc(/C=N/NC(=O)c2ccc3c(c2)OCCO3)c(OC)c1 | 35.4% (active) |
| CCOC(=O)N1CCC(NC(=O)C(C)n2c3ccccc3c3cnn(C)c(=O)c32)CC1 (stereo unspecified) | 1.24% |
| C/C(=N\NC(=O)c1cccc(N2CCCC2=O)c1)c1ccc(N)cc1 | 5.43% |
| COc1ccc(/C=C/C(=O)NC(=S)N2CCCC(C(N)=O)C2)cc1 (stereo unspecified) | 48.8% (active) |
| COc1cccc(C(=O)N/N=C(\C)c2cccc(NC(=O)c3ccc(F)cc3)c2)c1OC | -1.01% |
| CCOc1ccc(CN(C)C(=O)c2ccc(=O)[nH]c2)cc1 | 1.51% |
| CCOc1ccc2[nH]c(=O)c(CN(CCCO)C(C)=O)cc2c1 | 10.1% |
| CC(Oc1ccc(F)cc1)C(=O)Nc1cc(S(=O)(=O)N2CCOCC2)ccc1N1CCN(C)CC1 (stereo unspecified) | -7.32% |
| CN(CC1CCCO1)S(=O)(=O)c1ccc(C(=O)Nc2ccc(F)cc2)cc1 (stereo unspecified) | 4.12% |
| CN(C)S(=O)(=O)c1cccc(NC(=O)COC(=O)c2cc(=O)[nH]c(=O)[nH]2)c1 | -1.24% |
| COC(=O)c1cccc(NC(=O)CSc2nc(C)cc(=O)[nH]2)c1 | -11.5% |
| CCN1C(=NCCc2cccnc2)N[C@@H](c2ccccc2)[C@H](C(=O)OC)[C@H]1C | -8.4% |
| C=CCn1c(CCNC(=O)c2cccs2)n[nH]c1=S | -2.53% |
| C=C1C2C[C@H](O)C(C)(C)[C@@]2(O)[C@H](O)C[C@]23C[C@@](C)(O)[C@H](CC[C@H]12)[C@H]3O (stereo partly specified) | 5.18% |
| O=C(CN1C(=O)S/C(=C\c2ccccc2F)C1=O)NCCCn1ccnc1 | 33.6% (active) |
| COc1cc(Nc2nc3ccc(Cl)cc3n3cnnc23)cc(OC)c1OC | -2.21% |
| Cc1ccc(-c2cc(C(=O)N/N=C/C=C/c3ccccc3)n[nH]2)o1 | 36.6% (active) |
| COC(=O)c1ccc(NC(=O)C23CC4CC(C2)CC(n2cnc(Cl)n2)(C4)C3)cc1 | 7.31% |
| CN1CCN(CCCNC(=O)c2cc3c(=O)oc4ccccc4c3s2)CC1 | 31.1% (active) |
| COc1ccc(NC(=O)CCCNC(=O)Cn2cnc3sc4c(c3c2=O)CCCC4)cc1OC | 4.67% |
| COc1ccc(C(=O)CSc2n[nH]c(N)n2)cc1 | 4% |
| CC(Sc1cccc[n+]1[O-])C(=O)Nc1cccc(S(=O)(=O)N2CCOCC2)c1 (stereo unspecified) | 0% |
| COCCN(C(=O)c1ccccc1F)c1c(N)n(Cc2ccccc2)c(=O)[nH]c1=O | -6.6% |

| SMILES | inhibition |
| --- | --- |
| CC(C)=CC(=O)Nc1nnc(-c2ccc(F)cc2)s1 | 2.46% |
| CCOC(=O)c1sc(-c2cccc([N+](=O)[O-])c2)cc1N | 5.1% |
| CC(=O)C1=C(C)NC2=C(C(=O)CC(C)(C)C2)C1C (stereo unspecified) | 0.31% |
| CCCn1c(=S)[nH]c2ccc(C(F)(F)F)cc21 | 2.44% |
| O=C(CNC(=O)c1cccnc1)N/N=C/c1cc(Br)c(O)c(Br)c1 | 42% (active) |
| CCc1nc2cccnc2n1-c1ccc(C(=O)O)cc1 | 0.86% |
| N#Cc1c(-c2ccccc2)nc(SCc2cccc(C(F)(F)F)c2)[nH]c1=O | -3.35% |
| CC(C)(C)NC(=O)CSc1nnc(NC(=O)CCc2ccccc2)s1 | 4.27% |
| CC1(Oc2ccc(Cl)cc2)CCN(Cc2csc3ccccc23)C1 (stereo unspecified) | -8.04% |
| CCOc1cc(/C=N/NC(=O)c2cccc(S(=O)(=O)N3CCOCC3)c2)ccc1OCC(=O)N(C)C | 26.9% |
| CCC1S/C(=N/N=C/c2ccco2)NC1=O (stereo unspecified) | 48.7% (active) |
| O=C(NC1CC1)C1=C[C@H](c2coc3ccccc3c2=O)C[C@H](OCCCCO)O1 | 1.68% |
| Cc1c(C=O)c2ccccn2c1C(=O)c1ccncc1 | 23.7% |
| CCc1ccc(Nc2ncc3c(n2)CC(c2ccco2)CC3=O)cc1 (stereo unspecified) | 37.7% (active) |
| CCc1cc(=O)oc2c(C)c(OCC(=O)N3CC[C@@]4(O)CCCC[C@H]4C3)ccc12 | 7.84% |
| Cc1ccccc1-n1c(C)cc(/C=N/NC(=O)c2ccc(CN3CCOCC3)cc2)c1C | 18.1% |
| Cc1ccc(C(=O)COC(=O)CCCC(=O)NC2CCCCC2)cc1[N+](=O)[O-] | -3% |
| Cc1noc(NS(=O)(=O)c2ccc(N/C=C/C(=O)c3ccccc3)cc2)c1C | 32.3% (active) |
| Cn1nccc1/C=N\NC(=O)c1ccc(Cl)cc1 | -10.2% |
| O=C(NCCc1ccccn1)c1cc(-c2ccc(Cl)cc2)nc2ccccc12 | 19.5% |
| CCOc1cccc2cc(C(=O)OCC(=O)Nc3c(C)cccc3CC)c(=O)oc12 | 11.9% |
| COC(=O)Cn1c(O)c(N=NC(=O)OC)c2ccccc21 | 31.6% (active) |
| Cc1cc(N2CCN(c3ccc(F)cc3)CC2)n2ncnc2n1 | -5.36% |
| O=C(Nc1ccccc1C(=O)O)c1cc(S(=O)(=O)N2CCCCC2)cs1 | -4.43% |

| SMILES | inhibition |
| --- | --- |
| Cc1ccccc1NC(=O)Cc1nc(COC(=O)C(C)(C)Oc2ccc(Cl)cc2)cs1 | -5.31% |
| CN(C(=O)CCNC(=O)Cn1ccc2ccccc2c1=O)c1ccc(Br)cc1 | 1.56% |
| COc1ccc(OC)c(/C=N/NC(=O)CSc2nnc(C)n2-c2ccccc2)c1 | 30.2% |
| CC1C(=O)Nc2ccccc2N1C(=O)c1c(F)cccc1F (stereo unspecified) | -1.38% |
| CCCn1c(C(=O)c2ccccc2OC)nc2ccccc21 | 8.57% |
| O=C(NC(=S)Nc1ccccc1C(=O)O)c1ccc(-c2ccc(Br)cc2)o1 | 40.9% (active) |
| CC(NCC(=O)Nc1ccccc1C(=O)NC1CC1)c1ccccc1Cl (stereo unspecified) | -5.56% |
| NC(=O)C1CCN(C(=O)c2cc(S(=O)(=O)N3CCN(c4ccccc4)CC3)ccc2Cl)CC1 | 0% |
| Cc1ccc(Cl)cc1NC(=S)N(CCN(C)C)Cc1cccs1 | -1.86% |
| CN(C(=O)CC(NC(=O)c1ccccc1)(c1ccccc1)c1ccccc1)c1ccccc1 | -10.6% |
| CN(C)c1ccc(NC(=O)CN2C3CCCC2CC(NC(=O)c2ccccc2)C3)cc1 (stereo unspecified) | -4.43% |
| CCCCN(C(=O)c1ccc2ccccc2c1)c1c(N)n(CCCC)c(=O)[nH]c1=O | 1.27% |
| COCCCn1c(SCc2cccc(OC)c2)nc2cc(OC)c(OC)cc2c1=N | -0.63% |
| CC(C)(C)c1ccc(NC(=O)COC(=O)CCc2nc3ccccc3c(=O)[nH]2)cc1 | 3.69% |
| COc1ccc(CNC(=O)C(NS(=O)(=O)c2cccc3nsnc23)C(C)C)cc1 (stereo unspecified) | 1.17% |
| CCCCN(CCCC)CCCNC(=O)CN1C(=O)COc2ccc(S(=O)(=O)N3CCC(C)CC3)cc21 | 5.17% |
| CC(=O)Nc1cccc(C(=O)OCN2C(=O)c3ccccc3C2=O)c1 | -2.41% |
| N#CCC(=O)N/N=C/c1ccc(SCC(=O)Nc2ccccc2)o1 | 15.4% |
| CC(=O)c1sc(NC(=O)c2ccc(C)cc2)nc1C | 31.3% (active) |
| Cc1ccc(NC(=O)c2ccc(Oc3ncccn3)cc2)cc1 | 11.6% |
| COc1ccc(N/N=C2/CCCCC2=O)cc1 | 1.13% |
| CCN(CC)c1ccc(NC(=O)CCc2nnc3ccc(N4CCCCC4)nn23)c(C)c1 | 13.9% |
| CC(=O)N[C@@H](C)C(=O)N1CCC(n2nccc2NC(=O)CCCc2ccccc2)CC1 | 8.3% |
| Cc1ccc(C(=O)N[C@H](C(=O)N2CCN(c3ncccn3)CC2)C(C)C)cc1 | 4.42% |

| SMILES | inhibition |
| --- | --- |
| NC(=O)Cn1nc([N+](=O)[O-])nc1Oc1ccc(Br)cc1 | -2.44% |
| COC(=O)c1ccc(COc2ccc(/C=C/C(=O)c3ccc(OC)c(CSCC(=O)O)c3)cc2OC)cc1 | 7.37% |
| CCCc1ccc(C(O)c2ncc(-c3cccc(OC)c3)[nH]2)cc1 (stereo unspecified) | -5.36% |
| Cc1cc(-c2ccccc2)nc(N2CCC(C(=O)NC34CC5CC(CC(C5)C3)C4)CC2)n1 | -1.41% |
| Nc1nc(Nc2ccccc2)nc(NCCO)c1[N+](=O)[O-] | 39.5% (active) |
| Fc1ccccc1/C=N/Nc1cc(N2CCCCC2)ncn1 | 18.5% |
| Cc1ccc(S(=O)(=O)N(NC2=NS(=O)(=O)c3ccccc32)C(=O)c2ccccc2)cc1 | 4.78% |
| CCCCC(=O)Nc1nc(C)c(-c2csc(Nc3ccc(Cl)cc3)n2)s1 | 11.2% |
| COc1ccc(-c2cc3ccc(OCc4nn[nH]n4)cc3oc2=O)cc1 | 34.6% (active) |
| CC(=NNC(N)=O)C1CC2CCC1CC2 (stereo unspecified) | 4% |
| CCSc1nnc(SCC(=O)NNC(=O)c2ccccc2F)s1 | -1.01% |
| Cc1cc(Br)ccc1NC(=S)NC1CCCC1 | 13.7% |
| Cc1ccc(-c2nc3ccccc3[nH]c2=O)cc1 | 32.1% (active) |
| O=C(O)CC(Cc1ccccc1)C(=O)Nc1ccc([N+](=O)[O-])cc1 (stereo unspecified) | 19.3% |
| COc1ccc(N2CCN(CCNC(=O)Nc3cc(Cl)ccc3Cl)CC2)cc1 | 5% |
| Cc1cc(C(=O)N2CCCC2(C)C(=O)O)c(C)o1 (stereo unspecified) | -1.83% |
| COCCNC(=S)N/N=C/c1c(C)[nH]c2ccccc12 | 31% (active) |
| Cc1ccc(NC(=O)/C(=C/c2ccc([N+](=O)[O-])cc2)NC(=O)c2ccccc2)cc1 | 49.4% (active) |
| CC(N=Cc1nc(-c2ccccc2)oc1O)c1ccccc1 (stereo unspecified) | 46.8% (active) |
| CN(CC(O)COc1ccc(S(=O)(=O)N2CCOCC2)cc1Cl)C1CCCCC1 (stereo unspecified) | -2.47% |
| Cc1c(C)c2c(OCC(=O)N[C@@H](C(=O)O)c3ccccc3)cc3c(c2oc1=O)CCC(C)(C)O3 | 35.3% (active) |
| Nc1nnn(CC(=O)N/N=C/c2ccccc2)n1 | 10.1% |
| COc1cccc(N2CC(C(=O)NCc3n[nH]c(=O)c4ccccc34)CC2=O)c1 (stereo unspecified) | 3.52% |
| N#CC1=C(N)N(c2ccc(F)cc2)C(=O)C1 | 4.15% |
